Screens (PubChem BioAssay)
The entries come from a sample that favours hits as a whole.
Pf Dd2 growth: inhibitors of Plasmodium falciparum Dd2 growth | P. falciparum Dd2 growth, SYBR Green, 72 h | Potency, µM (series often up to 28.9 µM), inactives show at the highest dose activity, negative = inhibition, hits mostly inhibitors | 120,000 tested, 4.3% active | AID 1347417; active = well fitted inhibition curve with a large enough effect;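 note: plate controls were DMSO vehicle for no effect and reference drug for full effect; nearly all actives have a fitted effect of over 65% in size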
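Readout: SYBR Green fluorescence, 485 nm excitation, 535 nm emission, after ~16 h lysis at 37C. Before that, Dd2-infected red cells (2.5% hematocrit) grew 72 h with compound, 29 uM top final concentration.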
* hit, by the source's call; i = inactive; [ ] = remark or other dose. Potency is the fitted concentration of half-maximal effect.

SMILES	Pf Dd2 growth
COC[C@H]1CCCN1Cc1nc(C2(O)CCN(Cc3ccc(F)cc3)CC2)cs1	7.9µM*
COc1ccc(C(=O)N2CCC(Oc3cccnc3)C2)cc1 (centres undefined)	-4%
CNC(=O)[C@@H](c1ccc(OC)cc1)N1CCC[C@H]1C(=O)N1CCCC1	-13%[44.1 µM]
COc1ccc2nc3n(c2c1)[C@@H](CNC(=O)c1ccccc1)COC3	i
CCc1ccccc1Nc1sc(C(=O)c2ccccc2)c(N)c1S(=O)(=O)c1ccccc1	11µM*
COc1ccc2[nH]cc(CCNC(=O)Nc3c(C)cccc3C)c2c1	i
COc1ccc(CC(=O)Nc2ccc3n(c2=O)C[C@H]2C[C@@H]3CN(C(=O)c3ccc4ccccc4c3)C2)cc1	-22%
COc1ccccc1CNC(=O)[C@@H]1Cc2cn(C)c3cccc(c23)[C@H](CC(C)C)N1	-13%[44.1 µM]
COc1cccc(NC(=O)Cn2c(=O)n(Cc3ccc(F)cc3)c(=O)c3sc4ccccc4c32)c1	-25%
CCCc1cc(=O)oc2c3c(ccc12)OCN(Cc1ccc(OC)cc1)C3	10µM*
O=C([C@@H]1C[C@H](Oc2ccccc2)CN1C(=O)C1CCCCC1)N1CCOCC1	10%
CCOc1ccccc1NC(=O)C1=C(C)Nc2ncnn2C1c1cccs1 (centres undefined)	1%
O=C(O)C1CNCCN(Cc2ccc(-c3nn[nH]n3)cc2)C1 (centres undefined)	-3%
COc1ccc2[nH]cc(CCNC(=O)C3(Cc4ccccc4)CCCCC(=O)N3)c2c1 (centres undefined)	2µM*
O=C(Cn1nc2n(c1=O)CCCC2)Nc1ccc(F)c(Cl)c1	31%
CCN1CCN(CCNC(=O)C2CCN(C(=O)N3CC4CC(C3)[C@H]3CCCC(=O)N3C4)CC2)CC1 (some centres undefined)	27%
COc1cccc(CCC(=O)N2CCC3(CC2)N=C(c2ccc(Cl)cc2)NO3)c1	i
COCCN1Cc2[nH]nc(-c3cccc(COC)c3)c2CC1=O	-25%[44.1 µM]
Cc1cccc(C(=O)N2CCC3(CC2)c2nc[nH]c2CCN3CC(C)C)n1	i
CCCn1c(C)c(CC(=O)N[C@@H](C)C(N)=O)c2c1CC(C)(C)CC2=O	-22%
CC(=O)N[C@@H]1CN(C(=O)CCCS(N)(=O)=O)C[C@H]1c1ccc(C)cc1	-2%
Cc1ccc(NC(=O)CN2C(=O)C3(SCC(=O)N3c3ccc(F)c(F)c3)c3ccccc32)c(C)c1 (centres undefined)	14µM*
CN(Cc1ccccc1)Cc1cc(CC2(NCc3ccccc3O)COC2)no1	-8%[44.1 µM]
O=C(C[C@@H]1CCNC[C@@H]1Cc1cc(CN2CCCCC2)on1)N1CCCCC1	-25%[44.1 µM]
CC(C)(C)OC(=O)N1CCC(c2c(C(=O)NCc3ccc4c(c3)OCO4)cnn2-c2ccc(F)cc2F)CC1	7.9µM*
SMILES	Pf Dd2 growth
c1ccc(CCCN[C@H]2CO[C@H]3[C@@H]2OC[C@@H]3n2cc(-c3ccccc3)nn2)cc1	-15%[44.1 µM]
Cc1cc2c(cc1C)NC(CC(=O)Nc1ccccc1)C(=O)N2 (centres undefined)	i
COc1nc(C)c(C(=O)N2CCn3nc(CO)cc3C2)s1	-13%
CC1CCN(C(=O)Cn2cc(SCC(=O)Nc3ccccc3)c3ccccc32)CC1	-21%
CN1CCN2C[C@@H](NC(=O)c3ccc(C#CC(C)(C)O)o3)C[C@H]2C1	-5%
CCOc1ccc2c(n1)CCN(C(=O)c1cnccn1)C2	28%
COc1ccccc1CN1CCC2(CC1)Cc1ccccc1CNC2=O	-42%
CCOc1ccccc1NC(=O)c1c(NC(=O)c2cccc(C)c2)sc2c1CCCC2	8.9µM*
CC1=C[C@@H](CNC2CCN(C)CC2)[C@H](C(C)C)C[C@H]1Cc1nc2ccc(F)cc2[nH]1	-22%[44.1 µM]
CC1=C[C@@H](CNS(=O)(=O)c2cccs2)[C@H](C(C)C)C[C@H]1CC(=O)NCc1ccc(C#N)cc1	i
COc1ccccc1OCC(=O)c1ccc2c(c1)N(CCCC(=O)N1CCOCC1)C(=O)CO2	i
CCCNC(=O)CN1C(=O)COc2ccc(S(=O)(=O)N3CCC(C)CC3)cc21	-21%
C#CCNC(=O)c1cnc2cc(C)nn2c1	4%[44.1 µM]
Cc1c(C(=O)OC2CCCCCC2)[nH]c2c1C(=O)CC(c1ccc(Cl)cc1)C2 (centres undefined)	-9%
O=C(O)C[C@@H]1CCN(C(=O)c2ccccc2)C[C@@H]1CCN1CCN(c2ccccn2)CC1	-8%
CC1=C[C@@H](CN2CCOCC2)[C@H](C(C)C)C[C@H]1Cc1nnc(-c2ccccc2)o1	-1%[44.1 µM]
O=C(Nc1ccc(Cl)cc1)c1nc2c(o1)CCN(Cc1cc(F)ccc1F)CC2	i
CC(=O)N1CCC(Cc2ncc(C)n2Cc2ccccc2)C1 (centres undefined)	-13%
CCCN1C(CC(C)C)=NS(=O)(=O)c2cc(NC(=O)c3cccs3)ccc21	0.11µM*
Cc1nc(-c2cccc(Cl)c2)n(CC(=O)Nc2cccc(C(C)C)c2)c(=O)c1CCO	5µM*
Cc1cn2nc(C(=O)NCc3ccccn3)cc2c(N2CCCC2)n1	-8%
CN(CC1CCOCC1)C(=O)c1ccc(Cl)s1	-18%
Cc1cnc(CN(C)C(=O)CC(c2ccccc2)c2ccc(Cl)cc2)[nH]1 (centres undefined)	8.9µM*
O=C(NC1CC1)c1ccc(Cn2c(SCc3ccc(F)cc3)nc3cccnc32)cc1	-2%
COc1cccc(S(=O)(=O)N2CC(n3cc(C(=O)NCc4ccccc4)nn3)C2)c1	7%
SMILES	Pf Dd2 growth
O=C(CCC1CCCC1)N1CCC2(CC1)CC(N(Cc1ccccc1)C1CC1)CCO2 (centres undefined)	13µM*
CCCCN(CC)CCCNC(=O)Cn1ncc2c3ccccc3n(C)c2c1=O	i
O=C(Nc1ccc(F)c(F)c1)c1cc(S(=O)(=O)NC2CCCC2)ccc1F	22%
CC(C)c1ccc(C(=O)N2CC[C@H](N(C)C)[C@H](CCC(=O)O)C2)c(=O)[nH]1	-17%
CC(C)n1cc(CN2CCCC2C(=O)Nc2cccc(-n3cccn3)c2)cn1 (centres undefined)	i
Cc1ccc(CNC(=O)CCc2cn(Cc3ccc(C)cc3)c3ccccc23)cc1	-22%
C=CCN(C)C(=O)C[C@@H]1c2nc(NC(=O)c3cccc(F)c3)sc2C[C@@H]2[C@](C)(CO)[C@H](O)CC[C@]21C	-2%
Cn1nccc1CN1CCC2(Cc3ccccc3NC2=O)C1 (centres undefined)	-23%[44.1 µM]
O=C(NC1CCCN(c2cc(-c3ccc(F)cc3)[nH]n2)C1)c1ccc(Br)o1 (centres undefined)	i
O=C(O)CCC1CCN(S(=O)(=O)c2ccccc2F)CC1	-8%
CCOCC(=O)N1CCCn2ccnc2C1CC (centres undefined)	14%
CC1=C(C(=O)Nc2cccnc2)C(c2ccccc2Cl)n2nc(-c3ccccc3)nc2N1 (centres undefined)	-7%
COCCN(CCOC)S(=O)(=O)c1ccc(C(=O)Nc2sc3c(c2C(=O)OC)CCN(C)C3)cc1	11µM*
NC(=O)C1(N2CCCCC2)CCN(C(C(=O)O)c2ccc(N)c(F)c2)CC1 (centres undefined)	-10%
COc1ccc(-c2nc(C(C)C)nc3c2CCN(C(=O)c2ccccc2Cl)CC3)cc1	10µM*
